Results on eleven molecules are retold here after ChEMBL document CHEMBL3988442, “University of Dundee, Small-Polar-MMV Screening Library” (2021).

Parameters in all cases: scale not given: direction of the effect not stated beside the values
Assay [1] addresses Protein translocase subunit SecA (Escherichia coli (strain K12)) (UniProt P10408). Description: Assay to Identify E. coli SecA ATPase Inhibitors. The class given is functional. To be noted: 30 µM.
In assay [2] the target is T1, Ubiquitin-activating enzyme e1, putative (Leishmania donovani (strain BPK282A1)) (UniProt E9BSI1).
T1 sequence (whole entry): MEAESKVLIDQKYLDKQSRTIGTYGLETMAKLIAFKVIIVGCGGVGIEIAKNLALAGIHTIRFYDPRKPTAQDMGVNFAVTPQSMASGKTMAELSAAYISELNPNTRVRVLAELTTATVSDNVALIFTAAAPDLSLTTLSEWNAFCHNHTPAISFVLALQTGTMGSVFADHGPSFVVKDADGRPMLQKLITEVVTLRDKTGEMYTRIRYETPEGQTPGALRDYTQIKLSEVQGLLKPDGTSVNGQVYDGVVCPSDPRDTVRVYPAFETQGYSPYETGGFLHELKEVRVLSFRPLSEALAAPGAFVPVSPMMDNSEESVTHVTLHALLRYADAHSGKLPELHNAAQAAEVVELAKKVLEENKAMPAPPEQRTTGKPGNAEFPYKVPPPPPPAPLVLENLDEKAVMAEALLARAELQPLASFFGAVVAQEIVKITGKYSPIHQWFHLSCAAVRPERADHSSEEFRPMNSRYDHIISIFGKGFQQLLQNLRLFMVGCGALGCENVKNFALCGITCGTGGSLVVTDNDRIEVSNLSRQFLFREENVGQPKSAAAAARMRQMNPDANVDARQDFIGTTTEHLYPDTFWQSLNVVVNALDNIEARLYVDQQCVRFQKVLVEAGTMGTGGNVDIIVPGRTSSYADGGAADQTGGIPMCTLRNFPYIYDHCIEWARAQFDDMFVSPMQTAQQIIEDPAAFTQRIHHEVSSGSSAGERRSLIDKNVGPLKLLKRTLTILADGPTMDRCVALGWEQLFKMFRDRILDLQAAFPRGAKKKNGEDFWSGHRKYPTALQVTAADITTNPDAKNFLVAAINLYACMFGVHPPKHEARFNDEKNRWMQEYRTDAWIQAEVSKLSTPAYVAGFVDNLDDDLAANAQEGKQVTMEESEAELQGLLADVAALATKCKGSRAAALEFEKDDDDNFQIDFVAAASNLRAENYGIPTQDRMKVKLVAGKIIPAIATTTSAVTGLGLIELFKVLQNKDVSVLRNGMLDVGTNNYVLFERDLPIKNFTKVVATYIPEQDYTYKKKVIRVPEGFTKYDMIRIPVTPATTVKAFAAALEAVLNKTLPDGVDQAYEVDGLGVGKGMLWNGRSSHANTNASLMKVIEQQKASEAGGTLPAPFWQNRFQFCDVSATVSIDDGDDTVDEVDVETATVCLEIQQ
Description: Leishmania donovani Ubiquitin Activating Enzyme (LdE1). The class given is functional. The note with it: 30 µM.

For assay [3], the target named is AMP-activated protein kinase, AMPK (Homo sapiens) (UniProt P54646+O43741+P54619+Q9UGJ0+Q9Y478+Q13131+Q9UGI9). Description: AMP-dependent Kinase enzyme assay. An in vitro enzyme assay that detects ADP turnover that is directly proportional to AMPK activity. This uses naive AMPK that is activated during the assay with MK-8722. The format is functional. To be noted: 30 µM.

Assay [4] addresses Sialic acid-binding Ig-like lectin 9 (Homo sapiens) (UniProt Q9Y336). Description: Hs-Siglec9 ALPHAscreen SOP 20170721. The note with it: 10 µM. Background: Alpha assays give light when donor and acceptor beads are brought close together.
A further assay has as its system Trypanosoma cruzi. The assay can be described thus: Trypanosoma cruzi phosphomannomutase and mannose-1-phosphate guanylyltransferase assay. The format is functional. The note with it: 10 µM.
Assay [5] deals with T2, Arginase-2, mitochondrial (Homo sapiens) (UniProt P78540).
T2 sequence (whole entry): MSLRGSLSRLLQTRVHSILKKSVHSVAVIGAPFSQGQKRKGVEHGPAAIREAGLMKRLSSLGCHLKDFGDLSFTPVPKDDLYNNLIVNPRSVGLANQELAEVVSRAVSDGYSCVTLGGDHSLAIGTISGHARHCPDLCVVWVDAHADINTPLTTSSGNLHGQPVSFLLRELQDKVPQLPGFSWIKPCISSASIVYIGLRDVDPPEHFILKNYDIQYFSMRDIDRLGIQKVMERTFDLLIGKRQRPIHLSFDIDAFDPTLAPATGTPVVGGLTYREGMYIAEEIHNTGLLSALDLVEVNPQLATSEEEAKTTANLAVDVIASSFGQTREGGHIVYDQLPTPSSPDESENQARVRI
The assay can be described thus: in vitro enzyme assay to detect the production of urea directly proportional to the activity of Arginase II. Note: in the data most compounds retested in dose-response had high values. The class given is functional. To be noted: 33.3 µM.

Assay [6] has as its target T3, Proteasome subunit beta (Trypanosoma cruzi) (UniProt O96673).
T3 sequence (whole entry): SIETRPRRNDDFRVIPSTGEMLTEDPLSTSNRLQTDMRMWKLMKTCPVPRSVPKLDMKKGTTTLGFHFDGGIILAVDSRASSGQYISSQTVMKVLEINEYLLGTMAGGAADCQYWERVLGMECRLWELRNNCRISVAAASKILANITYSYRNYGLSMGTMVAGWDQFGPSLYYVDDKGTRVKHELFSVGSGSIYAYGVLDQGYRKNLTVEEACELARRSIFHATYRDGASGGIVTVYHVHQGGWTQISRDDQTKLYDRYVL
The assay can be described thus: Trypanosoma cruzi proteasome chymotrypsin-like activity (TcProtChymo) assay. Note: in the data most compounds retested in dose-response had high values. The note with it: 9.37 µM. The format is functional.

For a further assay, the species on record is Homo sapiens. The assay can be described thus: To identify inhibition of the IFN signalling (Jak-Stat) pathway via expression of an eGFP reporter gene under the control of an IFN-stimulated response element (ISRE) containing MxA promoter. The format is functional. The note with it: 30 µM. (In a reporter assay the amount or activity of a reporter protein is the signal.)

Assay [7] addresses T4, Tyrosyl-tRNA synthetase, putative (Trypanosoma cruzi (strain CL Brener)) (UniProt Q4DSP6).
T4 sequence (whole entry): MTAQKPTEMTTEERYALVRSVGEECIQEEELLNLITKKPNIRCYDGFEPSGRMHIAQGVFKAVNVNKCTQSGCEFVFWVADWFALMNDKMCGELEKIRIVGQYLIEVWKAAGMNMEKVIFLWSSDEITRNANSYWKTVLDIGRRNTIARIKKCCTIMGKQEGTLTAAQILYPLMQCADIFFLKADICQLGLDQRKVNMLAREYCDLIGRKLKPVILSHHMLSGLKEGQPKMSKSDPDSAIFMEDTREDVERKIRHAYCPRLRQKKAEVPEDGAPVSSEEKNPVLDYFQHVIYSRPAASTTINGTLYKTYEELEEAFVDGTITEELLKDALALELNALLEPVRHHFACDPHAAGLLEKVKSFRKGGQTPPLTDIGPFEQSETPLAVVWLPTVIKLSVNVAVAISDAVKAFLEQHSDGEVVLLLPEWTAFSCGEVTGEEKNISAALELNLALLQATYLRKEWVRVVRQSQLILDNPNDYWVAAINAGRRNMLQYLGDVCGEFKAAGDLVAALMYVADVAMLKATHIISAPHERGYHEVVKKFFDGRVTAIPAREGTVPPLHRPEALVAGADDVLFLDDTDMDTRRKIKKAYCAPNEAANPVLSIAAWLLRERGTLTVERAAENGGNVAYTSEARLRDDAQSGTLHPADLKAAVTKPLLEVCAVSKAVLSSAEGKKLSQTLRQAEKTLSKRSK
The assay can be described thus: Trypanosoma cruzi tyrosyl tRNA synthetase (TcYRS) _High Tyrosine SOP. Note: in the data most compounds retested in dose-response had high values. The class given is functional. To be noted: 30 µM.

The target of assay [8] is T4, Tyrosyl-tRNA synthetase, putative (Trypanosoma cruzi (strain CL Brener)). The assay can be described thus: Trypanosoma cruzi tyrosyl tRNA synthetase (TcYRS) SOP. The format is functional. The note with it: 30 µM.
Assay [9] deals with Chromo domain-containing protein 1 (Saccharomyces cerevisiae (strain ATCC 204508 / S288c) (Baker's yeast)) (UniProt P32657). Description: ScCHD-1 Enzyme Inhibition Assay. Note: in the data most compounds retested in dose-response had high values. The format is functional. To be noted: 30 µM.
Chain of Chromo domain-containing protein 1 (Saccharomyces cerevisiae (strain ATCC 204508 / S288c) (Baker's yeast)) (P32657 whole entry, the tested form may be a part): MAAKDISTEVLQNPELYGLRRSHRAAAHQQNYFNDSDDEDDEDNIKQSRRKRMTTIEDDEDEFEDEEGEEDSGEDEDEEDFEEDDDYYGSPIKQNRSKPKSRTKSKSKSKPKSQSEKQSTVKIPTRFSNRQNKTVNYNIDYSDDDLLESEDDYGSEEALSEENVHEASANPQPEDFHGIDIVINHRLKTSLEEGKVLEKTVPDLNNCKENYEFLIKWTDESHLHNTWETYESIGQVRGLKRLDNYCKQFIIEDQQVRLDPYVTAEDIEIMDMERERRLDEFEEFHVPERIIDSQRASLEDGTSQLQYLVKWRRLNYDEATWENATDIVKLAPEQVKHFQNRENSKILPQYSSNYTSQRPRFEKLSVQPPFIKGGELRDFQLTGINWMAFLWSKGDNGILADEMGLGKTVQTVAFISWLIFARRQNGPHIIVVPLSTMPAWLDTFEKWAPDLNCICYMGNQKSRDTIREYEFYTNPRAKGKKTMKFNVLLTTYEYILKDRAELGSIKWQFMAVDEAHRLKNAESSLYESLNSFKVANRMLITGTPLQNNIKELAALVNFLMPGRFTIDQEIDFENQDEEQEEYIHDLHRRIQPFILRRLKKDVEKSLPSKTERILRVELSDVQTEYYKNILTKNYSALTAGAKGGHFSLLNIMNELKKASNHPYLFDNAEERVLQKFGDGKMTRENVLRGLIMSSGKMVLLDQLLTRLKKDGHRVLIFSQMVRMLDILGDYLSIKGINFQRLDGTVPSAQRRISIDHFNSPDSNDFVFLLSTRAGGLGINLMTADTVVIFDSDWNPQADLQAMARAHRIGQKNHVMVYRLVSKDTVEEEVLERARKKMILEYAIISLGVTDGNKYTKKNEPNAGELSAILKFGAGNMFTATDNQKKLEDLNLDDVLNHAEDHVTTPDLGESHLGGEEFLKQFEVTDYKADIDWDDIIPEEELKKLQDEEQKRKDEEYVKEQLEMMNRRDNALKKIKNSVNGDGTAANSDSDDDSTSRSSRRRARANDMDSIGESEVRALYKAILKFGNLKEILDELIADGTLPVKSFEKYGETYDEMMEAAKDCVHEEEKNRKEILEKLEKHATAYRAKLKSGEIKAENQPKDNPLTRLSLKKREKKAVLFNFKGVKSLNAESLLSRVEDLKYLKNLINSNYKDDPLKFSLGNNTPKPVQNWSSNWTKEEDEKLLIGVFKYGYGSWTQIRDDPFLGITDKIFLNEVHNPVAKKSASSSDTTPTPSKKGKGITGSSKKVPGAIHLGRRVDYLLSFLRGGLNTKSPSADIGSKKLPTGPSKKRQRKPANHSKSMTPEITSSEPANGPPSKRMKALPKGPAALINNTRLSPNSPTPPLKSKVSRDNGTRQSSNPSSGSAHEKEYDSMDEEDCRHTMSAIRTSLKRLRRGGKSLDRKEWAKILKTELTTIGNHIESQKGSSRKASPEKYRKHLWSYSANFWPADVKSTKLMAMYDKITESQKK

The structures appear in SMILES notation. For some of these results: Measured potencies and affinities stand elsewhere.

Chain of Protein translocase subunit SecA (Escherichia coli (strain K12)) (P10408 whole entry): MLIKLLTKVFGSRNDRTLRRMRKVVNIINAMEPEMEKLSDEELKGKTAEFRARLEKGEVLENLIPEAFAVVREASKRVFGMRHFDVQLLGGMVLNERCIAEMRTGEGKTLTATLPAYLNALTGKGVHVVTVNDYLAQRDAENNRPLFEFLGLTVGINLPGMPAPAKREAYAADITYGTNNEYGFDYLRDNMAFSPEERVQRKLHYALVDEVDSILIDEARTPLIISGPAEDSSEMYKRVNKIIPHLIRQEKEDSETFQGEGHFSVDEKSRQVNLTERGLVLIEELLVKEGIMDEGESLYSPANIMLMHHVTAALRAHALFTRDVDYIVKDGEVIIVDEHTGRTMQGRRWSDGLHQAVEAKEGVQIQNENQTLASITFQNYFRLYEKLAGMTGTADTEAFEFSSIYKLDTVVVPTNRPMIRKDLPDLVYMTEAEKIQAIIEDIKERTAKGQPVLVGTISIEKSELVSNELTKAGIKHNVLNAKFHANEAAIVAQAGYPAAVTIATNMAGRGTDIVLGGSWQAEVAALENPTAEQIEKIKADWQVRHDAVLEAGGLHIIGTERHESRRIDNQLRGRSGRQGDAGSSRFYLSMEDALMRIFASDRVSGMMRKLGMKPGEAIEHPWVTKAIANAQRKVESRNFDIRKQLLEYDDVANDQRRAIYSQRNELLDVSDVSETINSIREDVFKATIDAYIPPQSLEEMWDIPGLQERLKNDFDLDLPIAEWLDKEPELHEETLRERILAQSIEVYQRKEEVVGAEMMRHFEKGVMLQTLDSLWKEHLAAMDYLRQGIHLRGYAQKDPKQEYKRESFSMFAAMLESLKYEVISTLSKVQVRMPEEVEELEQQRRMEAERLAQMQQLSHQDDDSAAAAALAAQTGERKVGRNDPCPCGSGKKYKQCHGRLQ
Chain of Sialic acid-binding Ig-like lectin 9 (Homo sapiens) (Q9Y336 whole entry): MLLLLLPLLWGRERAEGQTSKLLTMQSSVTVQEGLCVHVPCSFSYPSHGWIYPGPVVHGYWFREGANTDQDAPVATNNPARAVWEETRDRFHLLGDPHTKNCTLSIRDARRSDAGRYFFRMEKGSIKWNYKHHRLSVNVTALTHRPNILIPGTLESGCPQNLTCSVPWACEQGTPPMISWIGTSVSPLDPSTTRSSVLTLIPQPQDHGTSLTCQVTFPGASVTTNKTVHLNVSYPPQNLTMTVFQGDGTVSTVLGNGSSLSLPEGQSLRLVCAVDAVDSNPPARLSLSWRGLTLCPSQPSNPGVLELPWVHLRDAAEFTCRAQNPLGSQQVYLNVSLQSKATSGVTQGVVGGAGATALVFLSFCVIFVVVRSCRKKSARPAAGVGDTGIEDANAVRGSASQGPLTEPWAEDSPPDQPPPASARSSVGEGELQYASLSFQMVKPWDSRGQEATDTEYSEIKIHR

Take `c1ccc(Cc2noc(CNC3CCc4ncnn4C3)n2)cc1` (stereo unspecified): the Percent Effect in assay [1] is -2.79%; in assay [2] it was 16.2%; in assay [3] it was -4.03%; in [4], 4.98%; in the assay on Trypanosoma cruzi, 3.81%; in [5] it was -3.88%. Also, the Percent Effect was 8.44% in assay [6]; 1.98% in the assay listed under Homo sapiens; 10.9% in assay [7]; 25.6% in assay [8]; -5.11% in assay [9].
Regarding `CC(C)CNC(=O)c1c(-n2cnnn2)sc2c1CCC2`, the Percent Effect in [1] was -4.85%; in [2], 13.2%; in [3], 3.3%; in [4] it was 0.76%; in the assay with Trypanosoma cruzi, 0.0974%; in assay [5] it was 0%. In addition, the Percent Effect in [6] was 10.4%; in the assay filed under Homo sapiens, -15.7%; in assay [7], 2.13%; in assay [8], 15.6%; in assay [9], -4.29%.
Regarding `CC(=O)N1CCN(C(=O)CN2CCc3c(ncn3C3CC3)C2)CC1`, the Percent Effect in [1] is -0.513%; in assay [2], 19%; in [3] it was -1.56%; in assay [4], -4.08%; in the assay on Trypanosoma cruzi, 1.33%; in [5], 5.38%. The Percent Effect is 17.5% in assay [6]; 11.7% in the assay listed under Homo sapiens; 1.04% in assay [7]; 5.06% in assay [8]; -19.7% in assay [9].
As to `Cc1cnn(Cc2cc(F)ccc2F)c1NC(=O)C1COCCO1` (stereo unspecified), the Percent Effect in [1] was -7.31%; in assay [2], 2.67%; in assay [3], 1.44%; in assay [4] it was 22.4%; in the assay on Trypanosoma cruzi, 0.876%; in assay [5], 4.17%. Further, the Percent Effect in assay [6] was 5.75%; in the assay filed under Homo sapiens it was 5.83%; in [7], 4.92%; in [8], 13.6%; in assay [9], -4.84%.
Consider `Cc1nsc(N2CCCN(c3nc(C4CC4)ns3)CC2)n1`, for which the Percent Effect in assay [1] was -2.5%; in [2] it was 11%; in assay [3] it was 9.09%; in assay [4] it was 5.05%; in the assay with Trypanosoma cruzi it was 4.9%; in assay [5], 19.1%. Moreover, the Percent Effect in [6] is 10.1%; in the assay filed under Homo sapiens, 5.1%; in assay [7], 1.07%; in [8] it was 5%; in assay [9], -4.56%.
Turning to `CCc1nc(CN2CCCC(NCc3nc4cccnc4[nH]3)C2)no1` (stereo unspecified), the Percent Effect in assay [1] was -0.119%; in [2] it was 20.2%; in assay [3], -9.6%; in [4], -10.5%; in the assay on Trypanosoma cruzi it was 2.36%; in [5], 0%. The Percent Effect in assay [6] was 5.98%; in the assay filed under Homo sapiens, 11.5%; in [7], 10.3%; in assay [8], 16.5%; in assay [9], -8.46%.
As to `COCC1c2c(cnn2CC2CC2)CCN1Cc1ccc(OC)cc1` (stereo unspecified), the Percent Effect in assay [1] was 0.566%; in [2] it was -5.33%; in assay [3], -0.782%; in assay [4] it was 3.28%; with Trypanosoma cruzi, -0.772%; in [5], -53.2%. Also, the Percent Effect in assay [6] was 9.23%; in the assay filed under Homo sapiens, 91.4%; in assay [7] it was -4.17%; in assay [8], 2.5%; in assay [9], -3.58%.
On to `CCCNCc1cc2c(C)cc(C)cc2n2c(=O)n(C)nc12`, for which the Percent Effect in assay [1] is -5.13%; in [2] it was 4.05%; in [3], 11%; in assay [4], 0.45%; with Trypanosoma cruzi it was 4.94%; in assay [5] it was 9.05%. In addition, the Percent Effect in [6] is 5.62%; in the assay filed under Homo sapiens, 16.2%; in assay [7], 4.3%; in assay [8] it was 3.9%; in assay [9] it was -20%.
Take `CC(C)c1noc(CN(Cc2cccs2)C2CC2)n1`: the Percent Effect was -4.69% in assay [1]; -5.2% in assay [2]; 7.3% in assay [3]; 44.2% in [4]; -5.61% in the assay on Trypanosoma cruzi; 4.14% in assay [5]. The Percent Effect in [6] is 5.16%; in the assay filed under Homo sapiens, 18.1%; in assay [7], -4.3%; in assay [8] it was -8.64%; in assay [9] it was 2.56%.
`CCCS(=O)(=O)N1CCC2(CN(c3cnn(C)c3)C(=O)CN2C)C1` (stereo unspecified): the Percent Effect in [1] was 1.02%; in assay [2], 10.8%; in assay [3], 5.11%; in assay [4], -11.2%; with Trypanosoma cruzi, -4.69%; in [5] it was 0.833%. For the same molecule, the Percent Effect in assay [6] was 20.4%; in the assay filed under Homo sapiens, 6.16%; in assay [7] it was 6.93%; in assay [8], 8.54%; in assay [9], 1.55%.
As for `CC(=O)NCc1ccc(C(=O)N2CCCCC2Cn2cccn2)o1` (stereo unspecified), the Percent Effect in [1] was -1.39%; in assay [2], 27%; in assay [3] it was -1.91%; in assay [4], -5%; in the assay on Trypanosoma cruzi it was 4.18%; in assay [5], -5.36%. Moreover, the Percent Effect was 14.4% in assay [6]; 17.1% in the assay listed under Homo sapiens; 1.98% in assay [7]; 18.3% in assay [8]; -6.26% in [9].
